Source: PubChem BioAssay AID2685 (National Center for Advancing Translational Sciences (NCATS), 2010)
Several values for one entry are separate records, joined by “and”; a condition that tells them apart may be missing. Equal values may be shown once. About 2,100 (0.66%) of roughly 320,000 compounds were called active. Inconclusive results (about 53%) are left out. Calls come from the whole dose curve; as a rule, active = well fitted inhibition curve with a large enough effect in the signal ratio, with a control signal flat (not every such curve was filed as active); inconclusive = small, poorly fitted or top-dose-only effect, or effect the other way, or a change in a side signal; inactive = flat fitted curve, though single readings scatter; the % refers to the signal ratio. Shown is part of a subset that was picked to be rich in actives.
Potency is the fitted concentration of half-maximal effect.

Assay: qHTS Assay for Lipid Storage Modulators in Drosophila S3 Cells;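 for cell number change: cells counted by Cell Tracker Red CMTPX staining in the red channel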; for lipid storage change, negative = inhibition: % is set by controls: 0 for no effect and ±100 for the full control effect
Details: BODIPY lipid droplet fluorescence, 18-24 h, cells fed with added oleic acid; cell number change: measured here: cell count max response; series mostly up to 46.1 µM; lipid storage change, negative = inhibition: at the top concentration
Outline: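 Drosophila S3 cells got compounds at several concentrations plus oleic acid (400 uM solution). Laser-scanning cytometry with 488 nm excitation read lipid droplets at 500-530 nm and cells at 575-640 nm. Percent activity was relative to 20 uM Triacsin C.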
With `CC1CN(Cc2ccccc2)C(C)CC1O` (stereo not given) the “outcome” value was “inactive” and the cell number change was 13.3%.
For `CCc1ccc(-c2ccc(SCc3ccccn3)nn2)cc1`, the “lipid storage change, negative = inhibition” value was 1.79% (inactive) and the cell number change was -1.78%.
With `CN(CC(=O)Nc1cccc(F)c1)C(=O)c1cc(-c2ccccc2)nc2ccccc12` the lipid storage change, negative = inhibition was 3.36% [at 0.0737 µM] (inactive).
For `N#C/C(=C/c1ccccc1[N+](=O)[O-])c1nnc2n1CCCCC2`, the “outcome” value was “inactive” and the cell number change was 5.26%.
With `Cc1cc(NS(=O)(=O)c2ccc(NC(=O)CN3C(=O)c4ccccc4C3=O)cc2)nc(C)n1` the “outcome” value was “inactive”.
With `CCN1CCN(C(c2cccnc2)c2c(NC(=O)c3ccco3)sc(C)c2C)CC1` (stereo not given) the Potency was 8.2 µM (active) and the cell number change was -4.13%.
With `Cc1cc(C)cc(NC(=O)N2CCN(S(C)(=O)=O)CC2)c1` the “lipid storage change, negative = inhibition” value was 14.6% (inactive) and the cell number change was 5.38%.
For `CCOc1ccc(-n2cc(-c3ccccc3)c3c(SC(C)C(=O)OC)ncnc32)cc1` (stereo not given), the “lipid storage change, negative = inhibition” value was -15.9% (inactive) and the cell number change was -20.7%.
With `O=C(c1ccccc1Br)N1CCCC(c2nc(-c3cccs3)no2)C1` (stereo not given) the “outcome” value was “inactive”.
With `CC(NC(=O)c1ccccc1NC(=O)CN1CCN(c2ccccc2O)CC1)c1ccccc1` (stereo not given) the Potency was 8.2 µM (active) and the cell number change was 14.4%.
In the case of `O=[N+]([O-])c1cc(S(=O)(=O)N2CCCCCC2)ccc1Cl`, the “lipid storage change, negative = inhibition” value is reported as -17.4% (inactive) and the cell number change is reported as -8.42%.
With `COC(C(=O)Nc1ccnn1C1CCN(Cc2ccc(C)s2)CC1)c1ccccc1` (stereo not given) the “lipid storage change, negative = inhibition” value was 4.04% (inactive) and the cell number change was -1.51%.
In the case of `CC1CCC(NC(=O)COC(=O)c2cccnc2Cl)CC1` (stereo not given), the “lipid storage change, negative = inhibition” value is reported as -3.37% (inactive).
With `COc1ccc(OC)c(CNC(=O)C2CCCN(c3ncnc4c3nc3n4CCCCC3)C2)c1` (stereo not given) the Potency was 2.31 µM (active) and the cell number change was -11.8%.
For `COc1ccc(C2c3[nH]c4ccccc4c3CCN2Cc2cccn2-c2ncccn2)cc1C` (stereo not given), the Potency was 16.4 µM (active) and the cell number change was -1.91%.
In the case of `Cc1c(Br)cc(C(=O)NC2CCCCC2)c(C)c1C`, the “lipid storage change, negative = inhibition” value is reported as -4.38% (inactive) and the cell number change is reported as -1.86%.
For `O=C(CN1C(=O)NC2(CCCCCC2)C1=O)NCc1cccs1`, the “lipid storage change, negative = inhibition” value was 1.88% (inactive) and the cell number change was -8.23%.
In the case of `COc1ccc(OCC(=O)Nc2ccc(S(=O)(=O)N3CCN(C)CC3)cc2)cc1`, the “lipid storage change, negative = inhibition” value is reported as -10.7% (inactive) and the cell number change is reported as -8.24%.
With `Cc1nnnn1/C(=C\c1ccccc1)C(=O)OCC(=O)N1CC2(C)CC1CC(C)(C)C2` (stereo not given) the Potency was 1.84 µM (active) and the cell number change was -4.4%.
In the case of `Cn1c(C(=O)NCCC2=CCCCC2)cc2c(=O)n3ccccc3nc21`, the “outcome” value is reported as “inactive”.
In the case of `Cc1ccc(CNC(=O)/C=C/C(=O)O)cc1`, the “lipid storage change, negative = inhibition” value is reported as -3.52% (inactive) and the cell number change is reported as 15%.
With `CC(C)Oc1ccc(N2CC(C(=O)Nc3ccc(N4CCOCC4)cc3)CC2=O)cc1` (stereo not given) the “lipid storage change, negative = inhibition” value was 7.42% (inactive) and the cell number change was 15.2%.
In the case of `COc1ccc(-c2nnc(-c3ccc(Br)o3)o2)cc1OC`, the “lipid storage change, negative = inhibition” value is reported as 21.7% (inactive) and the cell number change is reported as 2.37%.
For `CCN(CC)c1nc(-c2ccc(C(=O)NN)cc2)nc(-c2ccc(C(=O)NN)cc2)n1`, the “lipid storage change, negative = inhibition” value was 16.7% (inactive) and the cell number change was 26.3%.
In the case of `CN(C)c1ccc(NC(=O)CN2CCC(NC(=O)C3CCCCC3)CC2)cc1`, the “lipid storage change, negative = inhibition” value is reported as -9.2% (inactive) and the cell number change is reported as 6.84%.
In the case of `Cc1ccc(OCc2cc(C(=O)N(C)Cc3cnn(-c4ccccc4C)c3)no2)cn1`, the Potency is reported as 23.1 µM (active) and the cell number change is reported as -11.8%.
For `CCCSc1ccc([C@@H]2[C@H]3C(=O)N(CC)C(=O)[C@H]3[C@]3(C(=O)OC)CCCN23)cc1OC`, the “outcome” value was “inactive” and the cell number change was 11.7%.
In the case of `Cc1cccc(C(=O)NNc2ncnc3c2cnn3C)c1`, the “lipid storage change, negative = inhibition” value is reported as -6.2% (inactive) and the cell number change is reported as 3.73%.
For `CC(=O)NCCC(=O)Nc1nc(-c2cccs2)c(-c2cccs2)s1`, the “lipid storage change, negative = inhibition” value was 11.3% (inactive) and the cell number change was 13.4%.
For `CCOC(=O)C1CCN(Cc2ccc(OC)c(OCc3ccccc3)c2)CC1`, the “lipid storage change, negative = inhibition” value was -14.2% (inactive) and the cell number change was -8.13%.
With `O=C(Nc1ccc(NC(=O)c2ccc(Cl)c(S(=O)(=O)N3CCOCC3)c2)cc1)c1ccccc1` the “lipid storage change, negative = inhibition” value was 13.6% (inactive).
For `CC(=O)OCC(=O)[C@@]1(O)CC[C@H]2[C@@H]3CCC4=CC(=O)CC[C@]4(C)[C@H]3C(=O)C[C@@]21C`, the “lipid storage change, negative = inhibition” value was -19.1% (inactive) and the cell number change was 11.1%.
For `COC(=O)CCN(C(=O)c1ccc(C)c([N+](=O)[O-])c1)c1ccccn1`, the “lipid storage change, negative = inhibition” value was 18% (inactive) and the cell number change was 16.9%.
In the case of `O=C1C2CC=C(Cl)CC2C(=O)N1CCC[n+]1cccc2ccccc21` (stereo not given), the “lipid storage change, negative = inhibition” value is reported as 16.7% (inactive) and the cell number change is reported as -1.42%.
With `C(=N\n1cnnc1)/c1ccc2c(c1)OCO2` the cell number change was 14.5% and the lipid storage change, negative = inhibition was 3.76% [at 9.22 µM] (inactive).
In the case of `CCC(C(=O)OCC(=O)N1C(C)CCCC1C)c1ccccc1` (stereo not given), the “lipid storage change, negative = inhibition” value is reported as -24.9% (inactive) and the cell number change is reported as -35.7%.
For `CCOC(=O)CSc1nc2c(c(=O)n1-c1ccc(OC)cc1)SCC2`, the “outcome” value was “inactive”.
In the case of `CN(Cc1cccc(Cl)c1)C(=O)C1CSC2(C)CCC(=O)N12` (stereo not given), the “lipid storage change, negative = inhibition” value is reported as -14.7% (inactive) and the cell number change is reported as 2.85%.
For `Cc1cccc(CSC2=CS(=O)(=O)c3ccccc3N2)c1`, the “lipid storage change, negative = inhibition” value was 1.8% (inactive) and the cell number change was 2.06%.
With `CCOC(=O)C1=C(CS(=O)(=O)c2ccc(Cl)cc2)NC(=O)NC1c1ccc(O)c(OC)c1` (stereo not given) the “lipid storage change, negative = inhibition” value was -8.07% (inactive) and the cell number change was 23%.
For `COC(=O)C1=C(C)N(Cc2ccccc2)C(=NCc2cccc(Cl)c2)N[C@H]1c1ccccc1`, the Potency was “inactive” and the cell number change was -18.9% and 6.44%.
In the case of `CCOC(=O)C(=CNc1ccc(S(N)(=O)=O)cc1)C(=O)OCC`, the “lipid storage change, negative = inhibition” value is reported as -10.1% (inactive) and the cell number change is reported as -11.4%.
With `O=C(NCCO)c1cccc(Cl)c1` the Potency was 25.9 µM (active) and the cell number change was -4.89%.
For `CCOC(=O)N1CCN(C(=O)C2CCN(c3nnc(-n4cccc4)s3)CC2)CC1`, the “lipid storage change, negative = inhibition” value was -7.26% (inactive) and the cell number change was 29.4%.
With `CCCC1(C(=O)OCC)NC(c2ccc(N(C)C)cc2)C2C(=O)N(c3ccc4c(c3)OCCO4)C(=O)C21` (stereo not given) the “lipid storage change, negative = inhibition” value was -5.4% (inactive) and the cell number change was 7.42%.
In the case of `COc1cccc(C2CC(C(F)(F)F)n3ncc(C(=O)O)c3N2)c1` (stereo not given), the “lipid storage change, negative = inhibition” value is reported as 7.32% (inactive) and the cell number change is reported as -3.05%.
With `CC(C)=C1C2CCC1C(C(=O)NCc1ccccc1)C2C(=O)O` (stereo not given) the Potency was 25.9 µM (active) and the cell number change was -4.67%.
For `CCOc1ccc(CCNC(=O)c2ccc3ccccc3n2)cc1OCC`, the Potency was 8.2 µM (active) and the cell number change was -6.07%.
With `CC1(C)CC2CC(C)(CN2C(=O)c2cccs2)C1` (stereo not given) the “lipid storage change, negative = inhibition” value was -0.663% (inactive) and the cell number change was -7.87%.
For `O=C(c1ccc(F)cc1)C1CCN(Cc2ccc(F)cc2)CC1`, the “lipid storage change, negative = inhibition” value was 23.9% (inactive) and the cell number change was 16.1%.
In the case of `COc1ccc(NS(=O)(=O)c2ccc3nc(COc4ccc5ccccc5c4)[nH]c3c2)cc1`, the Potency is reported as 23.1 µM (active) and the cell number change is reported as -9.6%.
